PubChem BioAssay (NCATS)
Several values for one entry are separate records, joined by “and”; a condition that tells them apart may be missing. Identical values can stand only once. Inconclusive results are not listed. Entries that show only a call come without a potency. Unmarked numbers belong to inactive results. Activity calls are given as the source filed them. Calls follow the shape of the dose curve; as a rule, active = well fitted curve in the direction sought with a large enough effect; inconclusive = small, poorly fitted or top-dose-only effect, or another doubt; inactive = no such curve, though single readings can be large; an effect the other way counts as inactive or inconclusive.

Experiments:
[1] = biological target: Cellular tumor antigen p53 (Homo sapiens) (UniProt P04637); assay: Primary qHTS for small molecule compounds that upregulate eGFP-tagged delta133p53alpha (in N-terminal) cells. (AID 2060322); conditions: NCI-H358 eGFP-delta133p53alpha fluorescence, 24 h; activation: hits give high values; also: nearly all actives have a fitted effect of over 75% in size; also: potency is read from the fitted curve at half-maximal effect; as to activation: series mostly up to about 56 µM
Method in brief: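 NCI-H358 cells pre-induced 24 h with 10 ng/ml doxycycline to express N-terminal eGFP-delta133p53alpha, then dosed 24 h at 37C without doxycycline; fixed, Hoechst-stained, GFP intensity by laser scanning cytometry, normalized to DMSO (0%) and 57.5 uM 5-azacytidine (100%).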

[2] = biological target: Aldehyde dehydrogenase, mitochondrial (Homo sapiens) (UniProt P05091); assay: qHTS for Inhibitors of the Aldehyde Dehydrogenase Family (ALDH2) Primary screen (AID 2061308); also: nearly all actives have a fitted effect of over 55% in size
[3] = biological target: Retinaldehyde dehydrogenase 3 (Homo sapiens) (UniProt P47895); assay: qHTS for Inhibitors of the Aldehyde Dehydrogenase Family (ALDH1A3) Primary screen (AID 2061315)

Sequence of Cellular tumor antigen p53 (Homo sapiens) (P04637 whole entry, looked up): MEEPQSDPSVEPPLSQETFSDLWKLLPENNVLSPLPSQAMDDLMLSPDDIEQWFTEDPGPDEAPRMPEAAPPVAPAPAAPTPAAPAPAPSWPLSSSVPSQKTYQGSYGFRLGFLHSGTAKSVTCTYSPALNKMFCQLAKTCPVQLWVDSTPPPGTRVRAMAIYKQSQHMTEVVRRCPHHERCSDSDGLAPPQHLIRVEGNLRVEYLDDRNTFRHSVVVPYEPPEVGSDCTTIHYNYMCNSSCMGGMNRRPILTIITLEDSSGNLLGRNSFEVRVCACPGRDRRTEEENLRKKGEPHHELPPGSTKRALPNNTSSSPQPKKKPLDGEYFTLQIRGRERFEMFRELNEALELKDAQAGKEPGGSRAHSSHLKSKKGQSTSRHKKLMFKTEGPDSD

## COC1CC(O[C@H]2CC[C@@]3(C)C(=CC[C@]4(O)C3[C@H](O)[C@@H](O)[C@]3(C)[C@@H]([C@H](C)O)CC[C@@]34O)C2)OC(C)C1OC1CC(OC)C(OC2CC(OC)C(OC3OC(C)C(OC4OC(CO)C(O)C(O)C4O)C(OC)C3O)C(C)O2)C(C)O1 (some centres undefined)
[1]
  activation: -4.58%
[2]
  Potency: inactive
[3]
  Potency: inactive

## O=S(=O)(N[C@H]1CCCC[C@@H]1N1CCOCC1)c1ccc(Cl)cc1
[1]
  activation: -16.3%
[2]
  Potency: inactive
[3]
  Potency: inactive

## O=C(CO)[C@@H](O)[C@H](O[C@@H]1O[C@H](CO)[C@H](O)[C@H](O)[C@H]1O)[C@H](O)CO
[1]
  activation: 28.3%
[2]
  Potency: inactive
[3]
  Potency: inactive

## CC(C)c1cc2c(N3CCN(C4=NCC(C)(C)S4)CC3)ncnc2s1
[1]
  activation: 3.67%
[2]
  Potency: inactive
[3]
  Potency: inactive

## C[C@@H]1C(=O)O[C@H]2[C@H]1CC[C@@]1(C)C(=O)C=C[C@@](C)(O)[C@H]21
[1]
  activation: 15.2%
[2]
  Potency: inactive
[3]
  Potency: inactive

## COc1c(O)cc2c(c1O)[C@@H]1O[C@H](CO)[C@@H](O)[C@H](O)[C@H]1OC2=O
[1]
  activation: 18% and -2.68%
[2]
  Potency: inactive
[3]
  Potency: inactive

## C/C=C(/C)C(=O)O[C@@H]1C[C@@H](OC(=O)CC(C)C)C2(C)C3C(=O)C=C(C)C2C3C1(C)C (some centres undefined)
[1]
  activation: -29%
[2]
  Potency: inactive
[3]
  Potency: inactive

## O=C(OCC1OC(Oc2ccc(O)cc2COC(=O)C2(O)C(O)CCC(=O)C2OC(=O)C2C=CCC2)C(OC(=O)C2C=CCC2)C(O)C1O)C1C=CCC1 (centres undefined)
[1]
  activation: -3.05%
[2]
  Potency: inactive
[3]
  Potency: inactive

## COC1CC(O[C@H]2CC[C@@]3(C)C(CCC4C3[C@H](OC(C)=O)[C@@H](OC(=O)/C=C/c3ccccc3)[C@]3(C)C(C(C)=O)CC[C@]43O)C2)OC(C)C1OC1CC(OC)C(OC2CC(OC)C(OC3OC(C)C(OC4OC(CO)C(O)C(O)C4O)C(OC)C3O)C(C)O2)C(C)O1 (some centres undefined)
[1]
  activation: -13%
[2]
  activity change, negative = inhibition: 6.42% [at 11.2 µM]
[3]
  activity change, negative = inhibition: 5.71% [at 11.2 µM]

## Cc1cn2cc(CC(=O)N3CCC4(CC3)CN(Cc3ccc(-n5nccn5)cc3Cl)C4)nc2s1
[1]
  activation: -8.93%
[2]
  Potency: inactive
[3]
  Potency: inactive

## C=CC1(C)CC=C2C(CCC3C(C)(C(=O)O)CCCC23C)C1 (centres undefined)
[1]
  activation: -1.53%
[2]
  Potency: inactive
[3]
  Potency: inactive

## CC1(C)Oc2ncnc(N)c2N=C1c1ccc(C2CCC(CC(=O)O)CC2)cc1 (centres undefined)
[1]
  activation: -4.46%
[2]
  Potency: inactive
[3]
  Potency: inactive

## COc1ccc(CN2C(=O)C(=O)c3cc(S(=O)(=O)N4CCC[C@H]4COc4cccnc4)ccc32)cc1
[1]
  activation: 19.7%
[2]
  Potency: inactive
[3]
  Potency: inactive

## Cc1c(C(=O)NCCCO)cnn1-c1nc(-c2cccc(C(F)(F)F)c2)cs1
[1]
  Potency: 9.53 µM (active)
[2]
  Potency: inactive
[3]
  Potency: inactive

## Cc1ccc2c(n1)Oc1ccc(C(C)C(=O)OCC(=O)N(C)C)cc1C2 (centres undefined)
[1]
  activation: -12.6% and -10.9%
[2]
  Potency: inactive
[3]
  Potency: inactive

## O=[N+]([O-])c1ccc(Oc2ccc3c(c2)CCC(c2ccccc2)O3)nc1 (centres undefined)
[1]
  activation: 2.33%
[2]
  Potency: inactive
[3]
  Potency: inactive

## CC1(C)CC[C@]2(C(=O)O)CC[C@]3(C)C(=CCC4[C@@]5(C)CC[C@H](O[C@@H]6O[C@H](C(=O)O)[C@@H](O[C@@H]7OC[C@@H](O)[C@H](O)[C@H]7O)[C@H](O)[C@H]6O)C(C)(C)C5CC[C@]43C)C2C1O (some centres undefined)
[1]
  activation: -1.79%
[2]
  Potency: inactive
[3]
  Potency: inactive

## C=C(C)C1CCC2(C(=O)O)CCC3(C(=O)O)C(CCC4C5(C)CCC(O)C(C)(C(=O)O)C5CCC43C)C12 (centres undefined)
[1]
  activation: -3.82%
[2]
  Potency: inactive
[3]
  Potency: inactive

## C=C1C(=O)O[C@@H]2[C@H]1CCC(C)=C(CCC(=O)O)[C@@]2(C)O
[1]
  activation: -18.3%
[2]
  Potency: inactive
[3]
  Potency: inactive

## C[C@]12C[C@@H](O)[C@@H]3C[C@@]1(O[C@@H]1O[C@H](CO)[C@@H](O)[C@H](O)[C@H]1O)[C@]3(COC(=O)c1ccccc1)C(=O)O2
[1]
  activation: 25.9%
[2]
  Potency: inactive
[3]
  Potency: inactive

## O=C(Nc1nc2cc(C(F)(F)F)cc(NC3CC3)n2n1)c1cccnc1
[1]
  Potency: 4.78 µM (active)
[2]
  Potency: inactive
[3]
  Potency: inactive

## Fc1ccccc1CNCc1ccc(-c2ccnc3[nH]ccc23)cc1
[1]
  activation: 7.14%
[2]
  Potency: inactive
[3]
  Potency: inactive

## Cc1cc(CS(=O)(=O)c2ccccc2)cc(OCc2ccc(CN3CCCC3CO)cc2)c1 (centres undefined)
[1]
  activation: 8.93%
[2]
  Potency: inactive
[3]
  Potency: inactive
